Out of some 48,000 compounds screened, about 13,000 (27%) showed an effect of 50% or more. The list shows a part of the results.
system: Wolbachia pipientis; assay: Anti-Wolbachia Cell-Based Screen; format: functional; set-up: scale not given: in the data most compounds retested in dose-response had high values; settings: 5 µM

How did the “Percent Effect” value turn out when `c1ccc(NC[C@@H]2CCC[C@@H]3CN(Cc4csnn4)C[C@@H]32)nc1` was run?
The value was 5.24%.

How did the “Percent Effect” value turn out when `Cc1cccc(CN2C[C@@H]3OCCN(C)[C@@H]3C2)n1` was run?
Its value is 7.406%.

How did the “Percent Effect” value turn out when `Cc1nc(CN2CCO[C@H]3CN(C(=O)Cc4cccs4)C[C@H]32)cs1` was run?
Its value is 2.702%.

`Cc1ncccc1OCC(=O)N1CCN[C@H]2CS(=O)(=O)C[C@H]21` was tested. Which “Percent Effect” value did it give?
The value was -3.722%.

With `Cc1cnc(N2CCC3(CC2)CN(Cc2cccs2)CCO3)nc1.O=C(O)C(F)(F)F.O=C(O)C(F)(F)F` as the compound, how does the “Percent Effect” value read?
Its value is 102.1%.

`O=C(c1csc(-c2ncccn2)n1)N1CCN2CCCCC2C1` (centres undefined) was tested. Which “Percent Effect” value did it give?
Its value is -3.286%.

`O=C(CCc1nccs1)N1CCC(C(=O)O)(c2ccccc2)CC1` was tested. Which “Percent Effect” value did it give?
Its value is 4.146%.

Which “Percent Effect” value does the source give for `O=C(O)C(F)(F)F.O=C(O)C(F)(F)F.c1cncc(CO[C@H]2CO[C@@]3(CCN(Cc4ccoc4)C3)C2)c1` here?
The value was -6.874%.

How did the “Percent Effect” value turn out when `O=C(c1ccccc1)N1CCO[C@@H]2CNC[C@@H]21` was run?
Its value is 106.9%.

Which “Percent Effect” value does the source give for `Cc1nnc([C@@H]2C[C@H]3CN(C4CCC4)C[C@H]3O2)[nH]1.O=C(O)C(F)(F)F` here?
Its value is 6.797%.

`Cc1cccc(CN2CCN3C[C@H](Oc4cncnc4)C[C@H]3C2)n1.O=C(O)C(F)(F)F.O=C(O)C(F)(F)F` was tested. Which “Percent Effect” value did it give?
Its value is 126.4%.

Which “Percent Effect” value does the source give for `Cc1noc(C)c1CN1C[C@H](OCC(=O)N(C)C)[C@H]2OCCC[C@H]21.O=C(O)C(F)(F)F` here?
The value was -4.98%.

With `Fc1cnc(N2CCN3C[C@H](Oc4cncnc4)C[C@H]3C2)nc1.O=C(O)C(F)(F)F.O=C(O)C(F)(F)F` as the compound, how does the “Percent Effect” value read?
Its value is 110.2%.

With `CS(=O)(=O)N[C@@H]1CN(Cc2ccncc2)C[C@@H]2CCCO[C@@H]21.O=C(O)C(F)(F)F.O=C(O)C(F)(F)F` as the compound, how does the “Percent Effect” value read?
Its value is -0.6746%.

How did the “Percent Effect” value turn out when `O=C(NCC1CC1)C1CCC2(CCNCC2)C1` (centres undefined) was run?
The value was -14.8%.

For `Cc1cc(N2CCN3CCCCC3C2)n2nc(C)c(C)c2n1` (centres undefined), which “Percent Effect” value is on record?
The value was 11.68%.

`NC(=O)C1CN(C(=O)Cc2cccnc2)CCN(C2CCOCC2)C1` (centres undefined) was tested. Which “Percent Effect” value did it give?
Its value is 108.4%.

Which “Percent Effect” value does the source give for `CC(C(=O)N1CCCC1)N1CCCN(C(=O)Oc2ccccc2)CC1` (centres undefined) here?
Its value is 21.65%.

How did the “Percent Effect” value turn out when `CC(C)CCC(=O)N1C[C@H]2CCN[C@H]2C1` was run?
The value was 107.3%.

With `O=C(c1ccc(C2CCCN2)s1)N1CCN2CCC1CC2` (centres undefined) as the compound, how does the “Percent Effect” value read?
The value was 11.12%.

Which “Percent Effect” value does the source give for `Fc1ccc(CN2CCO[C@H]3[C@H](Oc4ccccn4)CC[C@@H]32)cc1.O=C(O)C(F)(F)F.O=C(O)C(F)(F)F` here?
The value was -5.975%.

With `O=C(Nc1cccnc1)[C@H]1CN(C2CCCC2)C[C@H]2OCC[C@@H]12.O=C(O)C(F)(F)F.O=C(O)C(F)(F)F` as the compound, how does the “Percent Effect” value read?
The value was 2.861%.

How did the “Percent Effect” value turn out when `CC(C)N1[C@H](Cn2cncn2)C[C@@H]2CNCC[C@@H]21.Cl.Cl` was run?
Its value is -6.101%.

With `Cn1cc(CN2C[C@@H]3CCC[C@@H](OCc4cccnc4)[C@@H]3C2)cn1` as the compound, how does the “Percent Effect” value read?
Its value is 52.17%.

How did the “Percent Effect” value turn out when `CCOc1ccc(C2SCC(=O)Nc3c2c(=O)[nH]n3C(C)C)cc1` (centres undefined) was run?
Its value is 112%.

`Cc1cc(CN2C[C@@H]3CN(Cc4ccsc4)CCO[C@@H]3C2)no1` was tested. Which “Percent Effect” value did it give?
Its value is -0.7027%.

Which “Percent Effect” value does the source give for `CCNC(=O)CCC(=O)NC(C)Cc1ccccc1Br` (centres undefined) here?
The value was 15.31%.

`Cc1cc(C)c(CNc2ncnc3ccccc23)c(=O)[nH]1` was tested. Which “Percent Effect” value did it give?
The value was 14.2%.

How did the “Percent Effect” value turn out when `O=C([C@H]1C[C@H]2OCC[C@H]2N(Cc2ccncc2)C1)N1CCCCO1` was run?
Its value is -15.5%.

How did the “Percent Effect” value turn out when `Cc1cccnc1CC(C)NC1Cc2ccccc2C1` (centres undefined) was run?
Its value is -26.27%.

With `CCN(CC)CCN1CCO[C@H]2[C@@H](OCc3ccccn3)CC[C@@H]21` as the compound, how does the “Percent Effect” value read?
The value was -0.06843%.

For `COc1cc(C2SCC(=O)Nc3ccsc32)cc(OC)c1OC` (centres undefined), which “Percent Effect” value is on record?
Its value is -0.744%.

For `COCCn1cncc1Cn1ncc2ccccc2c1=O`, which “Percent Effect” value is on record?
The value was 103.5%.

`c1cnc(NC[C@H]2OC[C@@H]3CCN(Cc4ccncc4)C[C@@H]32)nc1` was tested. Which “Percent Effect” value did it give?
Its value is 115%.

For `Cc1cccc(-n2nnnc2C2(NCc3ccco3)CCCCC2)c1`, which “Percent Effect” value is on record?
Its value is 79.56%.

With `CNS(=O)(=O)CC(=O)NC(C)Cc1cccc(Cl)c1` (centres undefined) as the compound, how does the “Percent Effect” value read?
The value was -8.41%.

For `COCCn1cc(C(=O)Nc2nc3c(s2)CCC3)c2ccccc21`, which “Percent Effect” value is on record?
Its value is 108.8%.

`CC(C)(C)CC(=O)N1C[C@H]2CCN[C@H]2C1` was tested. Which “Percent Effect” value did it give?
Its value is 123.1%.

How did the “Percent Effect” value turn out when `COCCN1CCCC12CCCN(c1ncccn1)C2` (centres undefined) was run?
The value was -3.4%.

With `COCC(=O)NC(C)Cc1cccc(OC)c1` (centres undefined) as the compound, how does the “Percent Effect” value read?
Its value is -11.91%.

With `Cc1noc(C)c1CN1CC[C@H]2OCC[C@@]2(C(=O)N2CCCO2)C1.O=C(O)C(F)(F)F` as the compound, how does the “Percent Effect” value read?
The value was -1.065%.

How did the “Percent Effect” value turn out when `O=S(=O)(c1ccc(Cl)cc1)N1C[C@@H]2CCN[C@@H]2C1` was run?
Its value is -24.32%.

With `Cc1ccccc1-n1cc(C2=CCN(CCn3cc[nH]c3=O)CC2)cn1` as the compound, how does the “Percent Effect” value read?
Its value is 20.16%.

With `CN(C)c1nccc(N2CCO[C@H]3CN(Cc4ccsc4)C[C@H]32)n1.O=C(O)C(F)(F)F` as the compound, how does the “Percent Effect” value read?
The value was 12.89%.

How did the “Percent Effect” value turn out when `Cc1nc(CN2CCOCC3(CCN(c4ncccn4)C3)C2)cs1.O=C(O)C(F)(F)F.O=C(O)C(F)(F)F` (centres undefined) was run?
The value was -16.84%.

`CN1CC2(CCNCC2)CC1C(=O)NCCCNc1cccnc1` (centres undefined) was tested. Which “Percent Effect” value did it give?
Its value is 9.44%.

`O=C1CSC(c2ccsc2)c2c(n(C3CCOCC3)[nH]c2=O)N1` (centres undefined) was tested. Which “Percent Effect” value did it give?
The value was 12.85%.

How did the “Percent Effect” value turn out when `O=C(Cc1ccsc1)N1CCN(CCOc2ccccc2)CC1` was run?
The value was -6.082%.

How did the “Percent Effect” value turn out when `Cc1cccc(CN2C[C@@H]3OCCN(c4cnccn4)[C@@H]3C2)n1.O=C(O)C(F)(F)F` was run?
The value was -8.161%.

For `O=C1N(Cc2cccnc2)C[C@H]2CN(C3CCOCC3)CCN12`, which “Percent Effect” value is on record?
Its value is -6.635%.

For `CCN1C(=O)C2(CCN(CCN(C)C)CC2)c2ccccc21.O=C(O)C(F)(F)F.O=C(O)C(F)(F)F`, which “Percent Effect” value is on record?
The value was 97.23%.

For `Cl.O=C(NCC1CCCCC1)N1C[C@@H]2C[C@H]1CN2`, which “Percent Effect” value is on record?
The value was -10.23%.

How did the “Percent Effect” value turn out when `O=C(Nc1cccnc1)[C@H]1CN(Cc2ccco2)C[C@H]2OCC[C@@H]12.O=C(O)C(F)(F)F.O=C(O)C(F)(F)F` was run?
The value was -18.85%.

Which “Percent Effect” value does the source give for `COCCN1CCC2(COCc3c(C)nc(N(C)C)nc32)C1` (centres undefined) here?
The value was 5.948%.

`c1cnc(N2CCOCC3(CNCCO3)C2)nc1` (centres undefined) was tested. Which “Percent Effect” value did it give?
Its value is -30.03%.

How did the “Percent Effect” value turn out when `O=C(Nc1cccnc1)[C@H]1COC[C@H]2CN(C3CCCC3)C[C@H]21.O=C(O)C(F)(F)F.O=C(O)C(F)(F)F` was run?
Its value is 10.99%.

With `CCOc1ccc(-c2cc(CCN)ccc2OC)cc1` as the compound, how does the “Percent Effect” value read?
The value was 7.711%.

`Cl.Cl.Fc1ccc2c(c1)C1(CCNCC1)CC2NC1CC1` (centres undefined) was tested. Which “Percent Effect” value did it give?
Its value is 108.3%.

For `CNC(=O)[C@H]1C[C@@H]2CN(C(=O)c3cncc(C)c3)C[C@@H]2N1C`, which “Percent Effect” value is on record?
Its value is -44.11%.

`CC(C)N1CCC2(CC1)C(=O)N(c1cccnc1)c1ccc(F)cc12.Cl` was tested. Which “Percent Effect” value did it give?
Its value is -1.595%.

`Cc1csc([C@H]2C[C@H]3CN(Cc4cc(C)on4)CC[C@@H]3O2)n1.O=C(O)C(F)(F)F` was tested. Which “Percent Effect” value did it give?
The value was 122.4%.

Which “Percent Effect” value does the source give for `CCOC(=O)[C@@H]1[C@@H](c2ccccc2)CN2CCN(S(C)(=O)=O)C[C@H]12` here?
Its value is 100.2%.

`COCCN1CCO[C@@H]2CN(S(=O)(=O)c3cccnc3)C[C@@H]2C1.O=C(O)C(F)(F)F.O=C(O)C(F)(F)F` was tested. Which “Percent Effect” value did it give?
Its value is 120.4%.

Which “Percent Effect” value does the source give for `COc1cc(CNC(C)Cn2cccn2)cc2c1OCCO2.Cl` (centres undefined) here?
Its value is 99.62%.

For `COC[C@]12COC[C@H]1CN(Cc1cccnc1OC)C2`, which “Percent Effect” value is on record?
The value was 3.857%.

How did the “Percent Effect” value turn out when `CCN1CCOCC2(C1)CN(C(=O)c1c(C)noc1C)CCO2` (centres undefined) was run?
The value was 103.8%.

For `Cc1nc(CN2C[C@@H]3CN(C(=O)Cc4ccccn4)C[C@@H]3C2)cs1.O=C(O)C(F)(F)F.O=C(O)C(F)(F)F`, which “Percent Effect” value is on record?
The value was 107.4%.

Which “Percent Effect” value does the source give for `Cc1cccc(CN2C[C@@H]3OCCN(S(=O)(=O)N(C)C)[C@@H]3C2)n1` here?
The value was 2.928%.

`O=C(Cc1cccs1)N1C[C@@H]2OCCN(CC3CCCO3)[C@@H]2C1.O=C(O)C(F)(F)F` (some centres undefined) was tested. Which “Percent Effect” value did it give?
Its value is -0.9645%.

For `Oc1cccc(CN2C[C@H]3CC[C@@H]2CN(Cc2cccnc2)C3)c1`, which “Percent Effect” value is on record?
Its value is 8.491%.

How did the “Percent Effect” value turn out when `Cc1noc([C@@H]2C[C@H]3CN(Cc4cc(C)on4)C[C@H]3O2)n1.O=C(O)C(F)(F)F` was run?
The value was 5.383%.

`Cc1nc(CC(=O)N2CCCC(N(C)Cc3ccccc3)C2)cs1` (centres undefined) was tested. Which “Percent Effect” value did it give?
The value was 124%.

`O=C1CSC(c2ccncc2)c2c[nH]nc2N1` (centres undefined) was tested. Which “Percent Effect” value did it give?
The value was 107.2%.

For `O=C(C1CCC1)N1CC[C@]2(O)CCN(Cc3ncccn3)C[C@@H]2C1`, which “Percent Effect” value is on record?
Its value is 9.794%.

How did the “Percent Effect” value turn out when `Cc1ccc(CN2CC[C@@H]3[C@@H]2CCN3C(=O)Cc2cccs2)o1.O=C(O)C(F)(F)F` was run?
The value was 90.39%.

`Cn1cc(CN2CC[C@H]3[C@H]2CC(=O)N3Cc2ccncc2)cn1` was tested. Which “Percent Effect” value did it give?
Its value is 97.58%.

With `COCCCN1CCCCC12CC(=O)N(Cc1ccccn1)C2` (centres undefined) as the compound, how does the “Percent Effect” value read?
Its value is -0.9294%.

With `CC(C)(C)n1cc(C(=O)NCCCn2ccnc2)c2cccnc21` as the compound, how does the “Percent Effect” value read?
The value was 3.37%.

With `O=C(c1cc(F)cc(F)c1)N1C[C@H]2CNC[C@H]2C1` as the compound, how does the “Percent Effect” value read?
Its value is -1.943%.

From ChEMBL document CHEMBL3988442, “University of Dundee, Small-Polar-MMV Screening Library” (2021)
